According to ChEMBL document CHEMBL3988442, “University of Dundee, Small-Polar-MMV Screening Library” (2021):
The campaign covered roughly 48,000 compounds. About 13,000 (27%) showed an effect of 50% or more. The list shows a part of the results.

What follows are molecules tested on Wolbachia pipientis (assay: Anti-Wolbachia Cell-Based Screen). Details: 5 µM.
Type: functional
Design: scale not given: in the data most compounds retested in dose-response had high values

SMILES	Percent Effect
Cc1ccc(CN2CCn3c(CNC(=O)c4cccn4C)cnc3C2)s1.O=C(O)C(F)(F)F	57.4%
Cc1ccc(CN2CC[C@@H]3[C@@H](CO[C@H]3CN3CCN(C)CC3)C2)cc1.O=C(O)C(F)(F)F.O=C(O)C(F)(F)F.O=C(O)C(F)(F)F	118.8%
CC(=O)N1CC[C@H]2OCC[C@@H](C(=O)Nc3cccnc3C)[C@H]2C1	87.27%
O=C(CC(F)(F)F)NC(c1ccc(Cl)cc1)c1ncon1 (configuration not stated)	11.91%
CN(Cc1ccco1)C[C@@H]1OC[C@H]2CN(Cc3nccs3)CC[C@H]21.O=C(O)C(F)(F)F.O=C(O)C(F)(F)F	3.908%
CCc1nc(C2CCCN2Cc2nc3ccccc3o2)no1 (configuration not stated)	-3.272%
COc1cccc2c1ccn2CC(=O)N[C@@H](CCSC)C(=O)O	11.73%
COc1cccc(CN2CC(O)CN(C(=O)C3CC3)CC2=O)c1OC (configuration not stated)	103.4%
Cc1cc(C)c2nc(C)cc(C(=O)NC(C)c3nnn[nH]3)c2c1 (configuration not stated)	1.105%
c1c(CN2CCOCC2)nc2n1CCN(C1CCOCC1)C2	79.69%
CCCn1cc(NC(=O)c2cccc(CN3CC=CC3)c2)nn1	-66.35%
CCN1CCN(C2CCN(Cc3cc(C)on3)CC2)C1=O	-12.89%
Cc1csc(CNC(=O)NCC(O)c2cccc(Cl)c2)n1 (configuration not stated)	-23.66%
Cc1ccc2cccc(S(=O)(=O)N(C)C3CCCN(C)C3)c2n1 (configuration not stated)	110%
CC1(C)OCC2(CO1)CN(C(=O)c1ccccc1Cl)C2	5.486%
Cc1cnn(CCNCc2c(C)nn(Cc3ccccc3)c2C)c1	-5.977%
Cc1ccccc1CS(=O)(=O)CC(=O)NC1CCCCNC1=O (configuration not stated)	5.447%
CN(C)C1CC2(CCN(C(=O)c3csnn3)CC2)c2ccccc21.O=C(O)C(F)(F)F (configuration not stated)	-2.029%
Cc1nc(SCC(=O)Nc2ccc(C(N)=O)cc2)c(C#N)c(C)c1C	108.9%
Cn1cnnc1C1CCCN(C(=O)NCCn2ccnc2)C1 (configuration not stated)	89.71%
CCC(NC(=O)c1cccc2[nH]ccc12)C(=O)N1CCOCC1 (configuration not stated)	-2.082%
O=C1CO[C@H]2CN(S(=O)(=O)c3ccccc3)C[C@H]2N1CC1CCCCC1	-1.242%
Cc1ccc(C(=O)N2C[C@@H](N3CCN(C)CC3)[C@H]3OCCC[C@H]32)cn1	115.4%

SMILES	Percent Effect
CC(C)S(=O)(=O)C(C)C(=O)NCc1cccc(N2CCCCC2=O)c1 (configuration not stated)	12.9%
O=C(c1cccc(S(=O)(=O)NC[C@@H]2C[C@H](F)CN2)c1)N1CCCCC1	0.137%
COCc1cccc(S(=O)(=O)NCc2cnn(C)c2C)c1	10.62%
CCN(C(=O)NCc1cccnc1N(C)C)C(C)c1cccnc1 (configuration not stated)	-18.28%
O=C(Cc1cccs1)N1CCC2(CC1)COCCN2CC1CC1.O=C(O)C(F)(F)F	-7.1%
COCCC(=O)N(Cc1cccnc1)CC1CCN(C2CCCC2)CC1	-4.098%
Cn1cc(CN2CCOC(c3nccnc3-c3cccc(F)c3)C2)cn1 (configuration not stated)	187.6%
COc1ccc(-c2noc(C(CC(C)C)N3CCCCC3=O)n2)cn1 (configuration not stated)	9.971%
Cc1nn(C)c(N(C)C)c1CNCc1cccc(Cn2ccnc2)c1	81.6%
COc1cccc(-c2ncc(CN3CC[C@H](CO)[C@@H](O)C3)s2)c1	10.62%
Cc1cc(C)c(CNC(=O)N(C)Cc2nnc3n2CCC3)c(=O)[nH]1	2.2%
CC(C)c1nccn1-c1cncc(C2CCCN(C3CCCC3)C2)n1 (configuration not stated)	108%
O=C(C1CC1)N1C[C@@H](F)[C@@H](OCc2nc3cc(F)ccc3[nH]2)C1	-13.75%
Cc1cc(Cl)ccc1NCC(=O)Nc1cc(C(C)(C)C)no1	-19.79%
Cc1c[nH]nc1C1CCCN(c2cnccn2)C1 (configuration not stated)	152.5%
Cn1cc(C(O)CNC(=O)Nc2cc(F)ccc2-n2cccn2)cn1 (configuration not stated)	-4.933%
COc1ccc(S(=O)(=O)Nc2cnc(N(C)C)nc2)cc1	87.85%
COCc1nc2cc(NCc3csc(C)n3)ccc2o1	-10.85%
CN1CC[C@]2(CN(CC3CCOCC3)C[C@H]2c2ccccc2)C1=O.O=C(O)C(F)(F)F	123.3%
Cc1ccc(N2CCCC(NCc3ccc(C)o3)C2)nn1 (configuration not stated)	12.24%
CS(=O)(=O)N1CCC2(COCc3cnc(-c4ccccc4)nc32)C1 (configuration not stated)	3.211%
CCOCC(=O)N1CCc2c(ncnc2N2CCOCC2)C1	-19.06%
COCCN1CCN(Cc2ccc(OCc3nccn3C)cc2)CC1	100.2%

SMILES	Percent Effect
O=C(CCCc1nnc(-c2ccccc2)o1)N1CCN(CCO)CC1	-6.561%
N#Cc1c(N2CCCN(C3CCOCC3)CC2)nc2ccccn12	-1.844%
COc1ccc(CNCc2c(C)nn(C)c2N2CCOCC2)cc1	6.012%
CN1CCN(c2nc(O)cc(Cc3ccccc3F)n2)CC1	156.6%
Cn1ccnc1CN1CCC(CNS(=O)(=O)c2cccnc2)C1 (configuration not stated)	2.394%
O=C(NC1CCCOc2cc(Cl)ccc21)c1ccc(=O)[nH]n1 (configuration not stated)	103.9%
OCC1CCCCN1CCn1ccnc1-c1ccc2c(c1)OCCO2 (configuration not stated)	3.348%
CC(C)N(Cc1cccc(Cl)c1)Cc1nc2c(cnn2C)c(=O)[nH]1	119.9%
COCCCNC(=O)CN(C)Cc1ccc(F)cc1Cl	-11.13%
COCCCNC(=O)c1cn(C(C)C)cc2c(=O)[nH]nc1-2	104.5%
CCc1nnsc1C(=O)NC(CC(C)C)C(=O)OC (configuration not stated)	-4.538%
COc1cccc(OC2CN(C(=O)CCn3cnc4ccccc43)C2)c1	-24.05%
COCCN1C(=O)CC(c2cccnc2)C12CCN(C)CC2 (configuration not stated)	113.4%
CC(C)c1nnc2n1CCN(C(=O)CN1CCc3sccc3C1)C2	4.372%
CCCN1C(=O)C2(CCCCC2)NC1c1c[nH]nc1-c1cccnc1 (configuration not stated)	-6.37%
Cc1ccc(N2C[C@@H]3CN(C(=O)c4ccccc4)CCO[C@@H]3C2)nn1.O=C(O)C(F)(F)F	-9.523%
CC(CNC(=O)Nc1cn[nH]c1)N1CCOCC1 (configuration not stated)	3.391%
COc1cc(CNCc2c(C)nn(C)c2N(C)C)ccc1C	5.351%
COC(=O)c1ccc(N2CCN(C(=O)c3ccc(=O)n(C)c3)CC2)cc1	-4.416%
c1ccc(Cc2noc(CN3CCCC3C3CCCCC3)n2)cc1 (configuration not stated)	35.45%
CNC(=O)CCc1cc(C2CCCCN2C(C)C)nc(C)n1 (configuration not stated)	119%
